# Where “and” joins values, the source holds several entries; their conditions need not be identical. Equal entries are not always repeated. Inconclusive results are not listed. Calls of active or inactive are those of the source. Unless noted, calls follow the shape of the dose curve; as a rule, active = well fitted curve in the direction sought with a large enough effect; inconclusive = small, poorly fitted or top-dose-only effect, or another doubt; inactive = no such curve, though single readings can be large; an effect the other way counts as inactive or inconclusive.
# Tests used:
# [1] = qHTS drug screen for cell cycle checkpoint inhibitors in PARPi-resistant BRCA-mutant ovarian cancer cell lines. (AID 1963452; calls by dose curve; also: potency is read from the fitted curve at half-maximal effect); conditions: PEO1/OlaR viability, CellTiter-Glo luminescence, 96 h; for Z-AUC: stronger effect = lower value
# Outline: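 PEO1, PEO4 and PEO1/OlaR ovarian cancer cells, 600 per well, exposed 96 h at 37C to a dilution series. Viability read by CellTiter-Glo luminescence, normalized to DMSO and empty wells; activity summarized as Z-AUC.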
# [2] = qHTS Assay for Lipid Storage Modulators (AID 1519; calls by dose curve; as to activity change, negative = inhibition: % is scaled to controls: 0 for no effect and ±100 for the full control effect); conditions: Drosophila S3 cells, BODIPY lipid droplet/cell ratio, laser cytometry, cells loaded with oleic acid; for activity change, negative = inhibition: at 57.5 µM (top of the series)
# Outline: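 Cells seeded at 5,000 per well were treated with compounds over a concentration series and loaded with oleic acid (400 uM, as added). Lipid droplet fluorescence (488 nm excitation, 500-530 nm channel) was read by laser-scanning cytometry and normalized to 20 uM Triacsin C.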
# [3] = Validation of Assay for Modulators of Lamin A Splicing (AID 1459; active = well fitted curve in the direction sought with a large enough effect in the signal ratio; the % refers to the signal ratio;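 also: cells exposed to compound for two days before reading; 0% is about no effect; ratio rise marks activators and ratio drop marks inhibitors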)
# Outline: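 Splicing correction is reported by an EGFP-containing lamin A minigene in stably transfected S3 HeLa cells, while DsRed2 controls for viability and nonspecific signal. Cells are exposed to compounds for 48 hrs before the GFP over RFP ratio is taken.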
# [4] = molecular target: ATP-dependent DNA helicase Q1 (Homo sapiens) (UniProt P46063); test: qHTS Validation Assay for Inhibitors of RecQ-Like Dna Helicase 1 (RECQ1) (AID 2353);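 also: plate controls were DMSO vehicle for no effect and enzyme-free control for full effect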
# Outline: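 50 nM RECQ1T1 preincubated 15 min with compound in Tris pH 8.0 buffer with MgCl2, DTT, Tween-20 and 2.5 ug/ml poly(dI-dC); started with 200 nM TAMRA/BHQ-2 forked duplex and 2 mM ATP. Unwinding read as fluorescence (525/598 nm), two reads 2 h apart.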
# [5] = molecular target: Galactokinase (Homo sapiens) (UniProt P51570); test: qHTS Validation Assay for Inhibitors of Human Galactokinase (GALK) (AID 493189); also: 0% is about no effect
# Outline: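 Compounds were pin-transferred into ATP buffer, then GALK-galactose mix was added (final 5 nM enzyme, 100 uM galactose, 35 uM ATP). After 1 h at room temperature, remaining ATP was measured luminescently.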
# [6] = measured here: PEO1 parental Z-AUC
# [7] = measured here: cell count channel max response
# [8] = measured here: lipid channel max response
# Galactokinase (Homo sapiens), sequence (P51570 whole entry, looked up): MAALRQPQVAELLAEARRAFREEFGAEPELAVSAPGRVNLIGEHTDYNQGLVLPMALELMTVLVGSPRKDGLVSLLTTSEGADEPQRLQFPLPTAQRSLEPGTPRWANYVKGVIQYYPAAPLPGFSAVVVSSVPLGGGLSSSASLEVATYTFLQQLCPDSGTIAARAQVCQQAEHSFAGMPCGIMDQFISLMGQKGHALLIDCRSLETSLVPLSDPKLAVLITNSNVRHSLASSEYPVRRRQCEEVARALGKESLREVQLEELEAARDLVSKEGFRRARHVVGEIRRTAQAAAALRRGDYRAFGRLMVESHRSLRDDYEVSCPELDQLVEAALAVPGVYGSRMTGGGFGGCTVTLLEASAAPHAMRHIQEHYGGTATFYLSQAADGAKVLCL
# ATP-dependent DNA helicase Q1 (Homo sapiens), sequence (P46063 whole entry, looked up): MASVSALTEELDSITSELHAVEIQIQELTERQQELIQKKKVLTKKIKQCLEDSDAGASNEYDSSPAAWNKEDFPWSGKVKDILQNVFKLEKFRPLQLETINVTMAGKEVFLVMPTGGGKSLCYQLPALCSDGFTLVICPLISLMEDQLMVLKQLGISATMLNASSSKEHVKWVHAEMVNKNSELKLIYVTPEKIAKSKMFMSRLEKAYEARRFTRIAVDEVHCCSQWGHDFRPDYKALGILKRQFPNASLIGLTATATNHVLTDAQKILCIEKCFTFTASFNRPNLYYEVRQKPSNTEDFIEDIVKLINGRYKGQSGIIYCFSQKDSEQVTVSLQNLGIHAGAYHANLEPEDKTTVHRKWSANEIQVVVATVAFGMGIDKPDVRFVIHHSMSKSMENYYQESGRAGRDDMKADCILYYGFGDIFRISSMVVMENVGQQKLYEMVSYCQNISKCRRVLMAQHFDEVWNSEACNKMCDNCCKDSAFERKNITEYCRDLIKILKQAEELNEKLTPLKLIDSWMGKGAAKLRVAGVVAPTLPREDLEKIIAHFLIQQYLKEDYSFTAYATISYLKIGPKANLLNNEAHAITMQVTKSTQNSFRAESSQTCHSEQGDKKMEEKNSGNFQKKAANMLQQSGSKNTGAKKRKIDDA
smiles,measurement,setting,value
Cn1c(/C=C/CO)c(CO)c2c1C(=O)C=C(N1CC1)C2=O,Z-AUC,[1],-0.176 (inactive)
same,Z-AUC,[1]; [6],-0.939
same,Z-AUC,[1]; measured here: PEO4 Z-AUC,-0.899
CC(=O)O[C@@]12CO[C@@H]1C[C@H](O)[C@@]1(C)C(=O)[C@H](O)C3=C(C)[C@@H](O)C[C@@](O)([C@@H](OC(=O)c4ccccc4)[C@H]21)C3(C)C,Z-AUC,[1],1.05 (inactive)
same,Z-AUC,[1]; [6],0.322
same,Z-AUC,[1]; measured here: PEO4 Z-AUC,0.492
COc1cc2cc(c1Cl)N(C)C(=O)C[C@H](OC(=O)C(C)C)[C@]1(C)O[C@@H]1[C@H](C)[C@@H]1C[C@@](O)(NC(=O)O1)[C@H](OC)/C=C/C=C(\C)C2,Potency,[1],549 nM (active)
same,Z-AUC,[1]; [6],-2.8
same,Z-AUC,[1]; measured here: PEO4 Z-AUC,-2.84
CC(N[C@H]1C[C@@H]1c1ccccc1)c1ccc2c(c1)OCCO2 (some centres undefined),Z-AUC,[1],-0.77 (inactive)
same,Z-AUC,[1]; [6],0.195
same,Z-AUC,[1]; measured here: PEO4 Z-AUC,-0.131
O=C(CBr)N1CC([N+](=O)[O-])([N+](=O)[O-])C1,Z-AUC,[1],1.13 (inactive)
same,Z-AUC,[1]; [6],0.0375
same,Z-AUC,[1]; measured here: PEO4 Z-AUC,1
O=C(O)CNC(=O)C1C(=O)N(C2CCCCC2)C(=O)N(C2CCCCC2)C1=O,Z-AUC,[1],0.43 (inactive)
same,Z-AUC,[1]; [6],0.47
same,Z-AUC,[1]; measured here: PEO4 Z-AUC,0.437
CC(C)[C@]12O[C@H]1[C@@H]1O[C@@]13[C@@]1(C)CCC4=C(COC4=O)[C@@H]1C[C@@H]1O[C@@]13C2=O,Z-AUC,[1],-1.63 (inactive)
same,Z-AUC,[1]; [6],-0.566
same,Z-AUC,[1]; measured here: PEO4 Z-AUC,-1.17
C[C@]12COC(=O)C[C@@H]1CC[C@@H]1[C@@H]2CC[C@@]2(C)[C@H]1CC[C@]2(C)O,Z-AUC,[1],0.596 (inactive)
same,Z-AUC,[1]; [6],0.611
same,Z-AUC,[1]; measured here: PEO4 Z-AUC,0.327
COC[C@H]1OC(=O)c2coc3c2[C@@]1(C)C1=C(C3=O)[C@@H]2CC[C@H](O)[C@@]2(C)C[C@H]1OC(C)=O,Z-AUC,[1],0.029 (inactive)
same,Z-AUC,[1]; [6],-0.102
same,Z-AUC,[1]; measured here: PEO4 Z-AUC,0.779
O=C1CC(c2ccc(O)cc2)Oc2cc(O)cc(O)c21 (centres undefined),"activity change, negative = inhibition",[2],9.01% (inactive)
same,max response,[2]; [7],-5.6%
same,max response,[2]; [8],4.14%
CCCCCCC(C)(C)c1cc(O)c2c(c1)OC(C)(C)C1CC=C(CO)C[C@H]21 (some centres undefined),Z-AUC,[1],1.02 (inactive)
same,Z-AUC,[1]; [6],0.553
same,Z-AUC,[1]; measured here: PEO4 Z-AUC,0.644
CO[C@H]1CCC(O[C@H]2C[C@H]([C@]3(C)CC[C@]4(C[C@H](O)[C@@H](C)[C@@H]([C@@H](C)/C=C(\C)C(=O)[C@H](C)C[C@H](C)C(=O)O)O4)O3)O[C@]3(O[C@@H]([C@H]4O[C@@](O)(CO)[C@H](C)C[C@@H]4C)C[C@@H]3C)[C@@H]2C)O[C@@H]1C (some centres undefined),Z-AUC,[1],-1.49 (inactive)
same,Z-AUC,[1]; [6],-1.68
same,Z-AUC,[1]; measured here: PEO4 Z-AUC,-1.99
Cn1c(COP(=O)(NCCBr)NCCBr)cnc1[N+](=O)[O-],Z-AUC,[1],0.865 (inactive)
same,Z-AUC,[1]; [6],0.833
same,Z-AUC,[1]; measured here: PEO4 Z-AUC,1.09
N#CC(O[C@@H]1O[C@H](CO[C@@H]2O[C@H](CO)[C@@H](O)[C@H](O)[C@H]2O)[C@@H](O)[C@H](O)[C@H]1O)c1ccccc1 (some centres undefined),Z-AUC,[1],0.897 (inactive)
same,Z-AUC,[1]; [6],0.644
same,Z-AUC,[1]; measured here: PEO4 Z-AUC,0.881
C[C@@H](C1CC[C@@]2(O)C3=CC(=O)[C@@H]4C[C@@H](O)[C@@H](O)C[C@]4(C)[C@H]3CC[C@]12C)[C@H](O)CCC(C)(C)O (some centres undefined),Z-AUC,[1],0.596 (inactive)
same,Z-AUC,[1]; [6],0.976
same,Z-AUC,[1]; measured here: PEO4 Z-AUC,1.02
Cc1[nH]ncc1-c1cc2nc([C@@H]3CC4CCN3CC4)[nH]c(=O)c2s1,Z-AUC,[1],0.732 (inactive)
same,Z-AUC,[1]; [6],0.621
same,Z-AUC,[1]; measured here: PEO4 Z-AUC,0.645
C=C(C)[C@@H]1CCC(C)=C[C@H]1c1c(O)cc(CCCCC)cc1O,Z-AUC,[1],-0.487 (inactive)
same,Z-AUC,[1]; [6],0.125
same,Z-AUC,[1]; measured here: PEO4 Z-AUC,0.904
CC12CCC3C(CCC4=C(O)C(=O)CCC43C)C1CCC2=O (centres undefined),outcome,[3],inactive
same,outcome,[4],inactive
same,outcome,[5],inactive
CCCN(CCC)[C@@H]1CCc2c(F)ccc(O)c2C1,outcome,[3],inactive
same,outcome,[4],inactive
same,outcome,[5],inactive
C[N+]1(C)C2CC(OC(=O)C(CO)c3ccccc3)CC1C1OC12 (centres undefined),outcome,[3],inactive
same,"activity change, negative = inhibition",[2],0.686% (inactive) and -2.43% (inactive)
same,max response,[2]; [7],53.9% and -15.4%
same,max response,[2]; [8],52.9% and -17%
same,outcome,[4],inactive
same,outcome,[5],inactive
C#CCN(C)C(C)Cc1ccccc1 (centres undefined),outcome,[3],inactive
same,"activity change, negative = inhibition",[2],2.75% (inactive)
same,max response,[2]; [7],64.3%
same,max response,[2]; [8],65.5%
same,outcome,[4],inactive
same,outcome,[5],inactive
COC(=O)C(N)CCCN=C(N)N[N+](=O)[O-] (centres undefined),outcome,[3],inactive
same,outcome,[4],inactive
same,outcome,[5],inactive
COc1ccc2c3c1O[C@H]1C(=O)CC[C@@]4(O)C(C2)N(CC2CC2)CCC314 (some centres undefined),outcome,[3],inactive
same,outcome,[4],inactive
same,outcome,[5],inactive
COc1ccc2c(c1O)-c1cccc3c1C(C2)N(C)CC3 (centres undefined),outcome,[3],inactive
same,outcome,[4],inactive
same,outcome,[5],inactive
CCNC(=O)[C@H]1O[C@@H](n2cnc3c(N)ncnc32)[C@H](O)[C@H]1O,outcome,[3],inactive
same,outcome,[4],inactive
same,outcome,[5],inactive
NNCc1cccc(O)c1,outcome,[3],inactive
same,outcome,[4],inactive
same,outcome,[5],inactive
C/C1=C/C[C@@H](/C(C)=C/c2csc(C)n2)OC(=O)C[C@H](O)C(C)(C)C(=O)[C@H](C)[C@@H](O)[C@@H](C)CCC1,Potency,[1],19.5 nM (active)
same,Z-AUC,[1]; [6],-2.71
same,Z-AUC,[1]; measured here: PEO4 Z-AUC,-2.82
CCC(CO)NC(=O)[C@@H]1C=C2c3cccc4[nH]cc(c34)C[C@H]2N(C)C1 (some centres undefined),outcome,[3],inactive
same,"activity change, negative = inhibition",[2],0.713% (inactive)
same,max response,[2]; [7],-10.2%
same,max response,[2]; [8],-11.2%
same,outcome,[4],inactive
same,outcome,[5],inactive
CCCN(CCC)C(=O)Cc1c(-c2ccc(Cl)cc2)nc2c(Cl)cc(Cl)cn12,outcome,[3],inactive
same,"activity change, negative = inhibition",[2],1.58% (inactive)
same,max response,[2]; [7],-21.2%
same,max response,[2]; [8],-20.1%
same,outcome,[4],inactive
same,outcome,[5],inactive

# From PubChem BioAssay (NCATS)
